Test results taken from PubChem BioAssay.
Some of the results follow. A number with no mark means an inactive call. Activity calls are given as the source filed them. Rule as the data show it, unless noted: active = activation above about 20%; inactive = the rest.

Assays:
[1] = biological target: Peroxisome proliferator-activated receptor gamma (Homo sapiens) (UniProt P37231); assay: agonists of PPARgamma SRC-2 coactivator recruitment, confirmation, biochemical, HTS (AID 1297; in the data active = activation above about 22%;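 also: 0% = vehicle alone and 100% = reference agonist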); conditions: biochemical SRC-2 recruitment by PPARgamma; at 8 µM; active compounds read high
Chain of Peroxisome proliferator-activated receptor gamma (Homo sapiens) (P37231 whole entry, looked up): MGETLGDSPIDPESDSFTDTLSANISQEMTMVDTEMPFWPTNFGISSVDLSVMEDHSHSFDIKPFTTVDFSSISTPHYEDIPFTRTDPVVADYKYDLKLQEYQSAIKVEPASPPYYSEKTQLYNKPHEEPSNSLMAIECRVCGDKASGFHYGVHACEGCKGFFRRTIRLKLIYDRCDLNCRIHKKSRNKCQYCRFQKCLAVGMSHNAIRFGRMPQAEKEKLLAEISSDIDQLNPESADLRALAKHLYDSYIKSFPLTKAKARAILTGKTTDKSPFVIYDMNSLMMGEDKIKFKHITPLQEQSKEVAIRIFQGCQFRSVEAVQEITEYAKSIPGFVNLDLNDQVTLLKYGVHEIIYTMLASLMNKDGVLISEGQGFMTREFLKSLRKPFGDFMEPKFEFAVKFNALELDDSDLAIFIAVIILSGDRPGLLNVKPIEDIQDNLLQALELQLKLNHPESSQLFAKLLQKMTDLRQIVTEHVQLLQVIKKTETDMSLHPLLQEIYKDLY

[2] = biological target: Peroxisome proliferator-activated receptor gamma (Homo sapiens) (UniProt P37231); assay: PPARgamma agonists recruiting SRC-1 coactivator, confirmation, biochemical (AID 1300); conditions: PPARgamma–SRC-1 coactivator recruitment biochemical assay; at 8 µM; active compounds read high;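 also: 0% = vehicle wells and 100% = reference agonist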
[3] = biological target: Peroxisome proliferator-activated receptor gamma (Homo sapiens) + Nuclear receptor coactivator 3 (Homo sapiens) (UniProt P37231+Q9Y6Q9); assay: PPARgamma-driven SRC-3 coactivator recruitment agonists, confirmation, biochemical (AID 1301; in the data active = activation above about 24%;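 also: 0% = vehicle wells and 100% = reference agonist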); conditions: biochemical PPARgamma-SRC-3 coactivator recruitment, agonist mode; at 8 µM; active compounds read high
Chain of Peroxisome proliferator-activated receptor gamma (Homo sapiens) + Nuclear receptor coactivator 3 (Homo sapiens) (P37231 whole entry, looked up): as above
Chain of Peroxisome proliferator-activated receptor gamma (Homo sapiens) + Nuclear receptor coactivator 3 (Homo sapiens) (Q9Y6Q9 whole entry, looked up): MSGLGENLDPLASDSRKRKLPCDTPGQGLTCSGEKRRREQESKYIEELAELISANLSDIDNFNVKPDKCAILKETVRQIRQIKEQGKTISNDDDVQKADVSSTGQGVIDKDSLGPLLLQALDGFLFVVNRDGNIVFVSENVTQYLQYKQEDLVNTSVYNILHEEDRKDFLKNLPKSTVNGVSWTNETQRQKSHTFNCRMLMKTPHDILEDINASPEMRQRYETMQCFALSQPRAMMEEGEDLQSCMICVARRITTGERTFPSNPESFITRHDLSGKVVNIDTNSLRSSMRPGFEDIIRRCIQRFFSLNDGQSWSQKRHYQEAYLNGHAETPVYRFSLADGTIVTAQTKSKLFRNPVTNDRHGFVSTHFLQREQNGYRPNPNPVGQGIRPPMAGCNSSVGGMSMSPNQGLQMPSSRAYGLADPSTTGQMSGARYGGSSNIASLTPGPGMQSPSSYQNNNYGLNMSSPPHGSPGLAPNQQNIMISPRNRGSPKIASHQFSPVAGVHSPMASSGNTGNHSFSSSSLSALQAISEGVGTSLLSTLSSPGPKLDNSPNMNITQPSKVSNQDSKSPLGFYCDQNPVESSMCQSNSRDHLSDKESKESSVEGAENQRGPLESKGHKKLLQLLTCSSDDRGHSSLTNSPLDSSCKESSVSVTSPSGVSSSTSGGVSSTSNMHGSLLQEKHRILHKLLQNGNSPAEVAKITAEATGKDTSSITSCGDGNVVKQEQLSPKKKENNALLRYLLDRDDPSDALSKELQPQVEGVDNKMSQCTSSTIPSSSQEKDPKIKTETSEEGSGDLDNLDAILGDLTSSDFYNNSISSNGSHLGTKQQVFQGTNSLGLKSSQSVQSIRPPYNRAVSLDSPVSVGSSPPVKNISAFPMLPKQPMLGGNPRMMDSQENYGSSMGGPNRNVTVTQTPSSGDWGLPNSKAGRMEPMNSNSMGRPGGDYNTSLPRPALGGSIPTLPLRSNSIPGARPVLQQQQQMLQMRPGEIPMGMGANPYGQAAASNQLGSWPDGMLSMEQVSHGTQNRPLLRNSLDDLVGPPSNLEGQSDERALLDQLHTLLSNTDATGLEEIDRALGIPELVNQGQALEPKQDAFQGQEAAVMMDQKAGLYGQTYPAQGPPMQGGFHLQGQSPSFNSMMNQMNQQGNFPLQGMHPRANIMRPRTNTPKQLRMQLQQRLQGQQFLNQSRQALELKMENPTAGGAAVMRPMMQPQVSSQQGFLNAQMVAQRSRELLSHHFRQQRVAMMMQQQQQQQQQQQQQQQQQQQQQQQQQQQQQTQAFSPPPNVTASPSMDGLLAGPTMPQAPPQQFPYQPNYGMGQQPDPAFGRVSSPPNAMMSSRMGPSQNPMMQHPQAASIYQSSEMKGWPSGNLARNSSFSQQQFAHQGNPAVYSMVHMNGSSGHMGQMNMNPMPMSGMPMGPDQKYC

[4] = biological target: Sphingosine 1-phosphate receptor 4 (Homo sapiens) (UniProt O95977); assay: S1P4 receptor antagonists, human, confirmation, cell-based (AID 1524; in the data active = inhibition above about 30%); conditions: S1P4-expressing cell line, antagonist mode, reporter read-out; at 4.98 µM; active compounds read high
Chain of Sphingosine 1-phosphate receptor 4 (Homo sapiens) (O95977 whole entry, looked up): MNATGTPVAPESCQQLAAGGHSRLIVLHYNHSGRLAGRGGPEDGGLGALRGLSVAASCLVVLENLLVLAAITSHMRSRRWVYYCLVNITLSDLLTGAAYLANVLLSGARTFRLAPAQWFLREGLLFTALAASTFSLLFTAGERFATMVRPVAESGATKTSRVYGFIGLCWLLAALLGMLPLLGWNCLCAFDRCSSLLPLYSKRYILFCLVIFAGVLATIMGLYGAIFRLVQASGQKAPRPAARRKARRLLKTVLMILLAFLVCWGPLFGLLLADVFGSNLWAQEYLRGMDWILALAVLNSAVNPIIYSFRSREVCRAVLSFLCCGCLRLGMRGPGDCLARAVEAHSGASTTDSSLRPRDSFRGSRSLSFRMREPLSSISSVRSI

[5] = biological target: Sphingosine 1-phosphate receptor 1 (Homo sapiens) (UniProt P21453); assay: S1P1 receptor antagonists, human, counter-screen for S1P4 antagonist project, cell-based (AID 1564; in the data active = inhibition above about 40%;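 also: receptor stimulated with S1P near its EC80; 0% = agonist stimulated wells and 100% = vehicle only wells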); conditions: cell-based S1P1 antagonist counterscreen, at 4.98 µM, active compounds read high
Chain of Sphingosine 1-phosphate receptor 1 (Homo sapiens) (P21453 whole entry, looked up): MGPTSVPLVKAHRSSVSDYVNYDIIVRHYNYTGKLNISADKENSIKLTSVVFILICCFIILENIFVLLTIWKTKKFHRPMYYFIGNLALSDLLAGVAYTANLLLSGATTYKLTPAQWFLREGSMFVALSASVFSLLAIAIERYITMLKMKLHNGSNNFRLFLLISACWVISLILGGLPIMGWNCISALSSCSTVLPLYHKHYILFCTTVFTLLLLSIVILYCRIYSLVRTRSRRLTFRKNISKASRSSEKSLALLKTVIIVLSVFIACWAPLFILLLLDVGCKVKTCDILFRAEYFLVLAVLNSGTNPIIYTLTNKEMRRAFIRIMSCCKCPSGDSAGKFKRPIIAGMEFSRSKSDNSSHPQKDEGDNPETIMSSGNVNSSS

[6] = biological target: Protein-arginine deiminase type-4 (Homo sapiens) (UniProt Q9UM07); assay: human PAD4 inhibitors, confirmation, biochemical, fluorescence polarization (AID 488796;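 active = mean inhibition across replicates above the hit cutoff set by the earlier primary screen, cut at about 15% in these data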;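 also: inhibitors block active-site labeling by the probe so polarization falls; 0% = PAD4 with probe and DMSO and 100% = probe without PAD4 enzyme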); conditions: recombinant PAD4, RCA probe fluorescence polarization; at 6.36 µM; active compounds read high
Chain of Protein-arginine deiminase type-4 (Homo sapiens) (Q9UM07 whole entry, looked up): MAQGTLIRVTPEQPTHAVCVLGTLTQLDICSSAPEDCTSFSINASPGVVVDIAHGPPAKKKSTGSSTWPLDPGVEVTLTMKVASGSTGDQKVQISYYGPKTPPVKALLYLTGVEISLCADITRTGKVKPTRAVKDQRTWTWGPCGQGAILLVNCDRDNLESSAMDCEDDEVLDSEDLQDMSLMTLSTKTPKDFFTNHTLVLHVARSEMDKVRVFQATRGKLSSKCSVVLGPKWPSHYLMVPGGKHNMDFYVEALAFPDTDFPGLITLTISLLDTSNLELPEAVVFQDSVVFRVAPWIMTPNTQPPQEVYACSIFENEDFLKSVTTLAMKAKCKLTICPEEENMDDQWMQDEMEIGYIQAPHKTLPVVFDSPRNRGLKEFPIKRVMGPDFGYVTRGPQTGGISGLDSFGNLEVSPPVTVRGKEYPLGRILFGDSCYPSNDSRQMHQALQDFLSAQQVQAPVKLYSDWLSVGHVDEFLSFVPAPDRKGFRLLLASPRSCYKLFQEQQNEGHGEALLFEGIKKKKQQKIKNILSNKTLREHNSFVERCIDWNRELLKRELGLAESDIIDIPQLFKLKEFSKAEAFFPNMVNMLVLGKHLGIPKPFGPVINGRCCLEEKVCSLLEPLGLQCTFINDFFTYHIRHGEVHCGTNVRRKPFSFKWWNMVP

[7] = biological target: Serine protease HTRA1 (Homo sapiens) (UniProt Q92743); assay: HTRA1 protease inhibitors, retest, confirmation, biochemical, fluorescence polarization (AID 540248;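 active = mean inhibition over three repeats above a set limit taken from the earlier primary screen, cut at about 37% in these data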;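 also: 0% = HTRA1 with DMSO and 100% = wells lacking HTRA1; inhibitors block probe binding so polarization drops and inhibition rises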); conditions: recombinant HTRA1, FP-rhodamine activity-based probe, at 5.96 µM, active compounds read high
[8] = biological target: (Lyso)-N-acylphosphatidylethanolamine lipase (Mus musculus) (UniProt Q8VD66); assay: ABHD4 inhibitors, retest, confirmation, biochemical, fluorescence polarization, mouse (AID 720658;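 active = mean inhibition across replicates above the hit cutoff set in the primary screen, cut at about 30% in these data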;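 also: 0% = wild-type ABHD4 with DMSO and 100% = catalytically dead S159A mutant with DMSO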); conditions: purified mABHD4, FP-Rh probe fluorescence polarization; at 8.92 µM; active compounds read high
Chain of (Lyso)-N-acylphosphatidylethanolamine lipase (Mus musculus) (Q8VD66 whole entry, looked up): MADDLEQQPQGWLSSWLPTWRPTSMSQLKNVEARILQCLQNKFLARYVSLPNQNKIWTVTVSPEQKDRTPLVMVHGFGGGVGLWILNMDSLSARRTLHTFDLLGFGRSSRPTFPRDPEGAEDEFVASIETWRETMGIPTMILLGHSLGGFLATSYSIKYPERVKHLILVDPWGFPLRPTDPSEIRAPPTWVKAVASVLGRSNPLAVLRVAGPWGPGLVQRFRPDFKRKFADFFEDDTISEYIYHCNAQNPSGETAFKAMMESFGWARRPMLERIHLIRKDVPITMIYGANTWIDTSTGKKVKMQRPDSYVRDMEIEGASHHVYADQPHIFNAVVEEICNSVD

## Fc1ccc(COc2cccc(-c3n[nH]c(=S)o3)c2)cc1
[1]
  activation: 51.6% (active)
[2]
  activation: 39.9% (active)
[3]
  activation: 34% (active)

## Nc1nonc1-c1nc2ccccc2n1Cc1ccc(F)cc1
[4]
  inhibition: 35.7% (active)
[5]
  inhibition: 33%

## CCOC(=O)/C=C/C(=O)OCC(=O)NC(c1ccccc1)c1ccccc1
[4]
  inhibition: 63% (active)
[5]
  inhibition: 23.2%

## Cc1cc(C)nc(S/C=C/C(=O)c2ccccc2)n1
[4]
  inhibition: 97.1% (active)
[5]
  inhibition: 19.6%

## Cc1nc(-c2ccccc2)sc1-c1nc(-c2ccccc2)ncc1S(=O)(=O)c1ccccc1
[1]
  activation: 48.5% (active)
[2]
  activation: 29.3% (active)
[3]
  activation: 22.7%

## Cn1c(=O)cc(SCC(=O)N2CCN(C(=O)c3ccco3)CC2)c2ccccc21
[1]
  activation: 22.2% (active)
[2]
  activation: 12.7%
[3]
  activation: 17.9%

## CCc1ccc(-n2c(SCc3cc(=O)n4cc(Br)ccc4n3)nc3[nH]ncc3c2=O)cc1
[1]
  activation: 40.9% (active)
[2]
  activation: 26.6% (active)
[3]
  activation: 28.8% (active)

## Cc1cc(C)c2c(c1)cc(C)c1nnc(SCC(=O)Nc3cc(C)on3)n12
[1]
  activation: 18.6%
[2]
  activation: 17.6%
[3]
  activation: 12.5%

## C=CS(=O)c1sc(Cl)c(N2CCOCC2)c1[N+](=O)[O-] (stereo not given)
[4]
  inhibition: 102% (active)
[5]
  inhibition: 12.4%

## COC(=O)c1[nH]c2ccc(Br)cc2c1NC(=O)Oc1ccccc1
[1]
  activation: 7.14%
[2]
  activation: 3.71%
[3]
  activation: 4.54%

## Cc1ccc(-c2cc(C(=O)NCc3cn(C)nc3C)c3cc(Br)ccc3n2)cc1
[1]
  activation: 25.7% (active)
[2]
  activation: 15.9%
[3]
  activation: 16.9%

## Nc1ccc(Nc2ccccc2)cc1
[1]
  activation: 10.1%
[2]
  activation: 5.63%
[3]
  activation: 6.91%
[6]
  inhibition: 6.93%
[7]
  inhibition: 54.5% (active)
[8]
  inhibition: 36.4% (active)
